Drawing on PubChem BioAssay (Tox21), this text covers Potency for 40 molecules.

“And” between values parts separate entries of the source, which are not always exact repeats. Identical values can stand only once. Inconclusive results are not listed. A call without a number means that no potency is given here. Some compounds were tested as several samples or in several runs, with calls that do not always agree. The source made the active and inactive calls. The call rests on the fitted dose curve; in most records, active means well fitted cell-killing curve with a large enough effect in the repeat runs; inconclusive means weak or mixed curves, or effect the other way; inactive means no such curve, though single readings can be large or run the other way.
Potency means the concentration at half of the fitted maximal effect.

The nature of the assay: qHTS assay for identifying genotoxic compounds that show differential cytotoxicity against isogenic chicken DT40 cell lines with known DNA damage response pathways - Rev3 mutant cell line (AID 743014). Further: nearly all actives have a fitted effect of over 55% in size. The note with it: chicken DT40 Rev3-/- viability, CellTiter-Glo, 40 h; series mostly up to 68.4 µM. From the text:
National Center for Advancing Translational Sciences [NCATS]
NIH Chemical Genomics Center [NCGC]
U.S. Environmental Protection Agency [EPA]
National Institutes of Environmental Health Sciences [NIEHS]
National Toxicology Program [NTP]
U.S. Food and Drug Administration [FDA]
DNA repair pathways play a critical role in cellular homeostasis by repairing DNA damage induced by endogenous processes and xenobiotics. Isogenic chicken DT40 cell lines deficient in different DNA repair pathways can be used to identify genotoxic compounds and aid in characterizing the nature of the DNA damage induced. Two DNA repair-deficient cell lines with disrupted genes, Rad54/Ku70 or Rev3, were used to screen the Tox21 10K compound library. Possible genotoxicity was based on the presence of a significant increase in cytotoxicity in one or more of the DNA repair-deficient cell lines compared to that observed in the parental DNA repair-proficient cell line. CellTiter Glo viability assay (Promega, Madison, WI) was used to measure cell viability in these cells after compound treatment. This assay includes the data from the Rev3 mutant cell line.
Tox21 Assay Protocol Summary:
300 DT40 mutant cells in 5 uL/well were dispensed into white, solid-bottom 1536-well plates using a Multidrop Combi (ThermoFisher Scientific, Waltham, MA) dispenser. After the assay plates were incubated at 37 C/5% CO2 for approximately 0.5 hour, 23 nL of compounds dissolved in DMSO, positive controls or DMSO only was transferred into the assay plate by a pintool work station (Kalypsys, San Diego, CA). The assay plates were incubated at 37 C/5% CO2 for 40 hours. After 5 uL per well of CellTiter-Glo reagent was added into each well of the assay plates, the plates were incubated for 30 min at room temperature and the luminescence intensity of the plates was measured using a ViewLux (PerkinElmer, Shelton, CT) plate reader.
A general note: Quantitative high-throughput screening tests each substance at several concentrations.
As for `COC(=O)C1CCC(C(=O)OC)CC1` (stereo not given), the Potency entry was “inactive”.
Under `CCN(CC)CCOC(=O)c1ccc(N)cc1` stands “inactive”; under `C=C(C)OC(C)=O`, “inactive”.
Turning to `COc1cc2c(c(OC)c1OC)-c1ccc(OC)c(=O)cc1[C@@H](NC(C)=O)CC2`, the Potency is 66.8 nM (active) and 12 nM (active) and 7.7 nM (active).
In the case of `O=C1OC(c2ccc(O)cc2)(c2ccc(O)cc2)c2ccccc21`, the Potency is 17.1 µM (active).
As for `CN(C)Cc1cc(CN(C)C)c(O)c(CN(C)C)c1`, the Potency entry is “inactive”.
On to `Cc1ccc(O)c(-n2nc3ccccc3n2)c1`, for which the Potency entry was “inactive”.
With `CC(C)(C)NCC(O)c1ccc(O)c(CO)c1` (stereo not given), the Potency result is “inactive”.
Consider `OC[C@@H](O)[C@@H](O)[C@H](O)[C@H](O)CO`, for which the Potency entry is “inactive”.
Turning to `COCC(C)N` (stereo not given), the Potency result was “inactive”.
Consider `Cc1cccc(Nc2cc(Cl)nc(SCC(=O)O)n2)c1C`, for which the Potency entry is “inactive”.
In the case of `CCCCOCCOCCOC(C)=O`, the Potency entry is “inactive”.
For `O=C(O)CN(CC(=O)O)CC(=O)O`, the Potency entry is “inactive”.
`CC(O)COc1ccccc1` (stereo not given): the Potency entry is “inactive”.
For the molecule `CC1(C)O[C@@H]2[C@@H](CO[C@@]3(COS(N)(=O)=O)OC(C)(C)O[C@@H]23)O1`, the Potency result was “inactive”.
Turning to `C#C[C@]1(O)CC[C@H]2[C@@H]3CCc4cc(O)ccc4[C@H]3CC[C@@]21C`, the Potency is 18.8 µM (active) and 27.1 µM (active).
Turning to `NC(N)=NC(N)=NCCc1ccccc1`, the Potency was 29.8 µM (active) and 17.1 µM (active) and 27.3 µM (active).
For the molecule `O=c1c(-c2ccc(O)cc2)coc2cc(O)cc(O)c12`, the Potency is 21.1 µM (active) and 53.5 µM (active) and 48.6 µM (active).
Take `c1ccc2[nH]c(-c3cscn3)nc2c1`: the Potency result is “inactive and 54.5 µM (active)”.
On to `CC(=O)OC/C=C(C)/C=C/C=C(C)/C=C/C1=C(C)CCCC1(C)C`, for which the Potency result was “inactive and 59.6 µM (active) and 54.5 µM (active)”.
With `CC1=NN(c2ccccc2)C(=O)C1`, the Potency result was “inactive”.
Consider `C1CNCCN1`, for which the Potency entry is “inactive and 62.9 µM (active)”.
The entry for `C#C[C@]1(O)CC[C@H]2[C@@H]3CCC4=CC(=O)CC[C@@H]4[C@H]3CC[C@@]21CC` is “inactive and 27.3 µM (active)”; for `O=C(O)CCCCC1CCSS1` (stereo not given) it is “inactive”; for `COCCOCCOC` it is “inactive”.
For `CC(=O)/C=C/C1=C(C)CCCC1(C)C`, the Potency result is “inactive”.
As for `NC(=O)N1c2ccccc2C=Cc2ccccc21`, the Potency result was “inactive and 30.6 µM (active)”.
Consider `COC(=O)c1ccc(C=O)cc1`, for which the Potency result was “inactive”.
Under `CCOCCO` stands “inactive”; under `O=c1cc[nH]c(=O)[nH]1`, “inactive”; under `CCOC(=O)C(C)(C)Oc1ccc(Cl)cc1`, “inactive”.
Turning to `C[C@]12CC[C@@H]3c4ccc(O)cc4C[C@@H](CCCCCCCCCS(=O)CCCC(F)(F)C(F)(F)F)[C@H]3[C@@H]1CC[C@@H]2O` (stereo not given in full), the Potency was 11.9 µM (active) and inactive.
As to `CC(C)=CCC/C(C)=C/CO`, the Potency result is “inactive”.
The entry for `COC(=O)c1ccc(O)cc1` is “inactive”; for `Cc1cnc(NC(=O)C2=C(O)c3ccccc3S(=O)(=O)N2C)s1` it is “inactive and 27.4 µM (active) and 8.63 µM (active)”; for `CCCCC/C(C=O)=C\c1ccccc1` it is “inactive”.
For `CCCCCCCCCCCCCCCCCC(=O)OCC(O)CO` (stereo not given), the Potency entry is “inactive”.
In the case of `CC(C)(C)CC(C)(C)c1ccc(O)c(-n2nc3ccccc3n2)c1`, the Potency entry is “inactive”.
As for `Nc1ccc(N=Nc2ccccc2)c(N)n1`, the Potency was 4.22 µM (active).
Under `CC(=O)c1ccc(S(=O)(=O)NC(=O)NC2CCCCC2)cc1` stands “inactive”.
